Data: PubChem BioAssay (EPA / NIEHS)
Activity calls are given as the source filed them. The calls were made as follows: active = hit-call score of the fitted dose curve at least 0.9, where 1 is the maximum; inactive = score below 0.9.

Assays:
[1] = read-out: C-C motif chemokine 2 (Homo sapiens) (UniProt P13500); experiment: BSK_KF3CT_MCP1: BioMAP Diversity Plus: KF3CT Assay for Monocyte Chemoattractant Protein 1 (MCP1/CCL2) Biomarker Activity (AID 2283073); conditions: primary human keratinocytes with fibroblasts; actives raise or lower the signal
In short: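 Keratinocytes and foreskin fibroblasts were co-cultured, dosed with chemical, and sampled 24 h later. MCP-1 was quantified by ELISA, and the endpoint was analyzed with bidirectional fitting using DMSO as negative control.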

[2] = read-out: Matrix Metallopeptidase 9 (MMP9), MMP9 (gene 4318); experiment: BSK_KF3CT_MMP9: BioMAP Diversity Plus: KF3CT Assay for Matrix Metallopeptidase 9 (MMP9) Biomarker Activity (AID 2283074); conditions: primary human keratinocytes with fibroblasts; actives raise or lower the signal;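 as to AC50: MMP9 protein level quantified by ELISA in the co-culture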
In short: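 ELISA read-out of MMP-9 at 24 h post-dosing in a co-culture of human skin keratinocytes and foreskin fibroblasts. Gain or loss of signal was fitted in both directions against DMSO.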

[3] = read-out: urokinase plasminogen activator (uPA), PLAU (gene 5328); experiment: BSK_KF3CT_uPA: BioMAP Diversity Plus: KF3CT Assay for urokinase plasminogen activator (uPA) Biomarker Activity (AID 2283075); conditions: primary human keratinocytes with fibroblasts; actives raise or lower the signal
In short: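 Skin co-culture (keratinocytes + foreskin fibroblasts), human primary; 24 h post-dose; uPA by ELISA; gain/loss fit vs DMSO baseline.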

[4] = read-out: CD40, CD40 (gene 958); experiment: BSK_LPS_CD40: BioMAP Diversity Plus: LPS Assay for CD40 Biomarker Activity (AID 2283076); conditions: primary human HUVEC with PBMC; actives raise or lower the signal
In short: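 CD40 signal, measured by ELISA, is fitted in both directions relative to DMSO vehicle. The system is an LPS-driven human vascular primary co-culture of endothelial cells and PBMC, sampled 24 h after compound addition.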

[5] = read-out: E-selectin (Homo sapiens) (UniProt P16581); experiment: BSK_LPS_Eselectin: BioMAP Diversity Plus: LPS Assay for Eselectin Biomarker Activity (AID 2283077); conditions: primary human HUVEC with PBMC; actives raise or lower the signal
In short: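 Signal of E-selectin, detected by ELISA, served as the endpoint; cells were umbilical vein endothelium with PBMC, read 24 h after treatment. DMSO defined baseline, and both increases and decreases were fitted.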

[6] = read-out: Interleukin-8 (IL8), CXCL8 (gene 3576); experiment: BSK_LPS_IL8: BioMAP Diversity Plus: LPS Assay for Interleukin-8 (IL8) Biomarker Activity (AID 2283078); conditions: primary human HUVEC with PBMC; actives raise or lower the signal
In short: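 Endothelial cells and PBMC from human donors are co-cultured, treated with chemicals and LPS, then assayed for IL-8 by ELISA after 24 h. Parallel SRB staining (0.1% SRB after 10% TCA fixation, 560 nm) flags cytotoxicity.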

[7] = BSK_LPS_SRB: Viability Assessment in the BioMAP Diversity Plus: LPS Assay (AID 2283079); conditions: primary human HUVEC with PBMC;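 also: total protein by sulforhodamine B absorbance as a cytotoxicity measure; measured one day after compound addition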
In short: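 Overt cytotoxicity was gauged by sulforhodamine B total-protein staining in a primary human vascular endothelial and mononuclear cell co-culture 24 h post-dosing. Activity was fitted in both directions relative to DMSO.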

[8] = read-out: Interleukin-1 alpha (IL1a), IL1A (gene 3552); experiment: BSK_LPS_IL1a: BioMAP Diversity Plus: LPS Assay for Interleukin-1 alpha (IL1a) Biomarker Activity (AID 2283080); conditions: primary human HUVEC with PBMC; actives raise or lower the signal
In short: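 Measured: IL-1 alpha via ELISA at 24 h in LPS-activated human umbilical vein endothelium–PBMC co-culture. Baseline: DMSO, bidirectional fitting.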

[9] = read-out: Monocyte Chemoattractant Protein-1 (MCP1), CCL2 (gene 6347); experiment: BSK_LPS_MCP1: BioMAP Diversity Plus: LPS Assay for Monocyte Chemoattractant Protein-1 (MCP1) Biomarker Activity (AID 2283081); conditions: primary human HUVEC with PBMC; actives raise or lower the signal;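 as to AC50: secreted MCP-1 protein quantified by ELISA in culture supernatant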
In short: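 LPS-stimulated HUVEC/PBMC co-culture; chemical, 24 h; MCP-1 by ELISA; bidirectional fit vs DMSO; cytotoxicity via SRB (0.1% stain, 10% TCA fix, 560 nm) in parallel wells.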

[10] = BSK_LPS_PGE2: BioMAP Diversity Plus: LPS Assay for Prostaglandin E2 (PGE2) Biomarker Activity (AID 2283082); conditions: primary human HUVEC with PBMC; actives raise or lower the signal;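 as to AC50: secreted prostaglandin E2 measured by ELISA in LPS-stimulated co-culture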
In short: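 PGE2 release measured by ELISA in an LPS-activated co-culture of human umbilical vein endothelial cells and peripheral blood mononuclear cells, read at 24 h post-dosing. DMSO served as baseline for bidirectional curve fitting.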

Measured: AC50

Chain of E-selectin (Homo sapiens) (P16581 whole entry, looked up): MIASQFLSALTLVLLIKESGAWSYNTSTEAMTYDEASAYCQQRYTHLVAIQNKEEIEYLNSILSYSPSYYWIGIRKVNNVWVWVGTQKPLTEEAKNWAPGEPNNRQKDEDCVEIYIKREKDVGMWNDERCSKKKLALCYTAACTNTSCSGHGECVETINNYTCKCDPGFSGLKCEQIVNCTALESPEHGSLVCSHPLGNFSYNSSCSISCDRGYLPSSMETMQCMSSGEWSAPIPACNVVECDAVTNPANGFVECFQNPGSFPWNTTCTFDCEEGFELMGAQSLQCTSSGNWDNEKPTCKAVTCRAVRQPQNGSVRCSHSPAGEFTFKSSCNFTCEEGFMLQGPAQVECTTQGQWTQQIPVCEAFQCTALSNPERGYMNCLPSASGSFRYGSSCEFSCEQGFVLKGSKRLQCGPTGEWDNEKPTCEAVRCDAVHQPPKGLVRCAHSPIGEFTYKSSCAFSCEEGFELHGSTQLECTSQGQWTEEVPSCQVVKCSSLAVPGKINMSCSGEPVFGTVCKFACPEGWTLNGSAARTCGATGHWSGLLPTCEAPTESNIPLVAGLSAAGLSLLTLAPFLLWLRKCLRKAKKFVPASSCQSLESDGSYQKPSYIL

Cc1c(-c2cccnc2)c2ccccc2n1CCCCC(=O)O
active: [10] 1.14 µM
inactive: all other assays above

CC(O)CN(CCN(CC(C)O)CC(C)O)CC(C)O (stereo unspecified)
not listed: [10]
inactive: all other assays above

CC[C@H]1CC[C@H](NCc2cc3c(cc2OC)[C@H]2C[C@H]2C(=O)N3C)[C@H](c2ccccc2)N1
not listed: [10]
inactive: all other assays above

Clc1nc(Cl)c(Cl)c(Cl)c1Cl
inactive: [1] | [2] | [3] | [7]
active: [4] 30.4 µM | [5] 30.9 µM | [6] 32.7 µM | [8] 14.4 µM | [9] 32.1 µM

CCn1nc(Cc2ccccc2)cc1C1CCN(C[C@H]2C[C@H](N(C)[C@@H](C(=O)O)C(C)C)C[C@@H]2c2cccc(F)c2)CC1
not listed: [10]
inactive: all other assays above

CCCCC(CC)COC(=O)CCCCCCCCC(=O)OCC(CC)CCCC (stereo unspecified)
active: [1] 3.97 µM
inactive: all other assays above

CCOC(=O)c1ccc(C2CCC(NC[C@H](O)COc3ccc(O)c(NS(C)(=O)=O)c3)CC2)cc1 (stereo partly specified)
active: [2] 27.2 µM | [6] 30.9 µM | [7] 26.1 µM | [8] 29.9 µM | [9] 34.1 µM
inactive: [1] | [3] | [4] | [5] | [10]

COC(=O)c1c(Cl)c(Cl)c(C(=O)OC)c(Cl)c1Cl
active: [4] 11.4 µM
inactive: all other assays above

COc1ccc(-n2nc(C(F)F)cc2-c2ccc(S(C)=O)cc2)cc1 (stereo unspecified)
active: [4] 1.7 µM | [8] 4.92 µM | [10] 0.342 µM
inactive: all other assays above

CC(=O)OC[C@H]1O[C@@](COC(C)=O)(O[C@H]2O[C@H](COC(C)=O)[C@@H](OC(C)=O)[C@H](OC(C)=O)[C@H]2OC(C)=O)[C@@H](OC(C)=O)[C@@H]1OC(C)=O
inactive: all assays above

O=C(O)c1cccc(N(Cc2cccnc2)c2ccc(OC(F)F)c(OC(F)F)c2)c1
active: [5] 11 µM | [6] 9.79 µM | [8] 20 µM | [9] 10.7 µM | [10] 12.2 µM
inactive: [1] | [2] | [3] | [4] | [7]

CNS(=O)(=O)c1cc(C(=O)N2CCC(CCN3C4CCC3CC(n3c(C)nc5ccccc53)C4)(c3cccc(F)c3)CC2)c(Cl)cc1F (stereo unspecified)
active: [2] 20 µM | [4] 20 µM | [6] 20 µM | [7] 17.4 µM | [8] 23.5 µM | [9] 24.2 µM
inactive: [1] | [3] | [5]

CC(C)CCCCCCCOC(=O)CCCCC(=O)OCCCCCCCC(C)C
inactive: all assays above

Cc1ccc(C)c(O)c1
not listed: [10]
inactive: all other assays above

CCCCCCc1ccc(O)cc1O
active: [1] 26.2 µM | [2] 34.1 µM | [3] 31.6 µM | [4] 27.6 µM | [5] 31.8 µM | [6] 29.6 µM | [7] 28.5 µM | [8] 26.6 µM | [9] 30.2 µM | [10] 1.38 µM

COCCOCCOCCOC
inactive: all assays above

O=C(OC[C@H]1O[C@@H](OC(=O)c2cc(O)c(O)c(OC(=O)c3cc(O)c(O)c(O)c3)c2)[C@H](OC(=O)c2cc(O)c(O)c(OC(=O)c3cc(O)c(O)c(O)c3)c2)[C@@H](OC(=O)c2cc(O)c(O)c(OC(=O)c3cc(O)c(O)c(O)c3)c2)[C@@H]1OC(=O)c1cc(O)c(O)c(OC(=O)c2cc(O)c(O)c(O)c2)c1)c1cc(O)c(O)c(OC(=O)c2cc(O)c(O)c(O)c2)c1
active: [2] 6.1 µM | [3] 1.08 µM | [7] 10 µM | [9] 11 µM
inactive: all other assays above

CC(C)c1cccc(C(C)C)c1N1C(=O)c2ccc(O)cc2C1=O
inactive: [1] | [6] | [8] | [10]
active: [2] 23.2 µM | [3] 36.7 µM | [4] 8.13 µM | [5] 18.9 µM | [7] 17.4 µM | [9] 34.8 µM

COC(=O)c1ccccc1O
inactive: all assays above

O=C(NS(=O)(=O)/C=C/c1ccccc1)c1ccc(F)cc1Cl
inactive: all assays above

CC(C)CCO
not listed: [1] | [10]
inactive: all other assays above

Nc1ccc(Nc2ccccc2)cc1
active: [2] 3.97 µM | [4] 3.97 µM | [5] 12.9 µM | [6] 11.2 µM | [9] 8.02 µM | [10] 1.44 µM
inactive: [1] | [3] | [7]

CC1(C)C(=O)N(Br)C(=O)N1Br
inactive: all assays above

CCOCCO
inactive: all assays above

CC[C@H](C)C(=O)O[C@H]1C[C@@H](C)C=C2C=C[C@H](C)[C@H](CC[C@@H]3C[C@@H](O)CC(=O)O3)[C@H]21
inactive: [6] | [9] | [10]
active: [1] 32.5 µM | [3] 32.5 µM | [4] 13.8 µM | [5] 0.398 µM | [7] 3.95 µM | [8] 3.95 µM

CCNc1ccccc1
inactive: all assays above

CC(C)=CCCC(C)=CC=O
inactive: all assays above

CC(C)=CCC/C(C)=C\CO
not listed: [4] | [10]
inactive: all other assays above

CC[C@H]1OC(=O)[C@H](C)[C@@H](O[C@H]2C[C@@](C)(OC)[C@@H](O)[C@H](C)O2)[C@H](C)[C@@H](O[C@@H]2O[C@H](C)C[C@H](N(C)C)[C@H]2O)[C@](C)(O)C[C@@H](C)C(=O)[C@H](C)[C@@H](O)[C@]1(C)O
inactive: all assays above

Nc1cccc(N)c1
inactive: all assays above

Nc1nc2ncc(CNc3ccc(C(=O)N[C@@H](CCC(=O)O)C(=O)O)cc3)nc2c(=O)[nH]1
inactive: all assays above

C1=CCCC=CCCC=CCC1
inactive: all assays above

CC(=O)OCCC(C)C
inactive: all assays above

CCN(C(=O)c1cc(C)cc(OC[C@H](C)Nc2ccncc2)c1)C(C)C
active: [3] 13.5 µM
not listed: [1]
inactive: all other assays above

COc1cccc(-c2ccc(/C=C\CN3CCCCCC3)cc2Cl)c1
inactive: [5] | [6] | [9] | [10]
active: [1] 28.5 µM | [2] 28 µM | [3] 33.5 µM | [4] 28.6 µM | [7] 26.8 µM | [8] 28.4 µM

Fc1ccccc1[C@@H](F)COC1CCC(Nc2ncnc3[nH]ncc23)CC1 (stereo partly specified)
active: [4] 15.4 µM | [5] 29 µM | [6] 28.9 µM | [7] 29.2 µM | [9] 30.3 µM
inactive: [1] | [2] | [3] | [8] | [10]

O=C(O)CCN(C1(C(=O)NO)CCCC1)S(=O)(=O)c1ccc(Oc2ccc(F)cc2)cc1
inactive: all assays above

COc1ccc(/C=C/S(=O)(=O)NC(=O)c2ccc(C)cc2Cl)cc1
inactive: all assays above

COCCOc1cc2cc(C(=O)NC3CCN(C(C)C)CC3)n(CC(=O)Nc3ccc(Cl)cn3)c2cn1
inactive: all assays above

Cc1ccc(O)cc1
active: [10] 4.37 µM
inactive: all other assays above

C=CCCCCCCCCC(=O)O
active: [10] 8.17 µM
inactive: all other assays above

On1ccccc1=S
active: [2] 8.53 µM | [3] 11 µM | [4] 19.8 µM | [5] 31.2 µM | [7] 26.2 µM | [8] 19.8 µM | [10] 31.1 µM
inactive: [6] | [9]
